# PubChem BioAssay
# Activity calls are given as the source filed them.
# How the values were obtained:
# [1] = optical density shifts of acrAB sulA E. coli – strain DRC41, OD650, 48 h, E. coli filamentation inducer project, primary screen (AID 1152); details: higher = more signal, called active from +8 up or from −8 down;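 also: E. coli MC1000 strain DRC41 lacking acrAB efflux pump and sulA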
# [2] = probe aLefty1 binding on compound microarray – biochemical, small-molecule microarray, 635/667 nm fluorescence, primary screen (AID 1153); details: higher = more signal;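 also: score merges spot fluorescence with signal-to-noise ratio from the scanned slide images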
# [3] = plasmodial surface anion channel blockers, osmotic lysis – cell-based, P. falciparum Indochina, OD700, 1 h, primary screen (AID 1154); details: P. falciparum Indochina infected RBC osmotic lysis, higher = more signal, called active from +8 up or from −8 down
# [4] = plasmodial surface anion channel blockers, osmotic lysis – cell-based, P. falciparum Indochina, OD700, 2 h, primary screen (AID 1155);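 also: lysis reports solute entry through the parasite surface anion channel PSAC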; details: P. falciparum Indochina infected erythrocytes, higher = more signal, called active from +8 up or from −8 down
# [5] = changes in parasitized red cell lysis, either direction – P. falciparum Indochina, OD700, 3 h, PSAC antagonist project, primary screen (AID 1156); details: P. falciparum-infected erythrocytes, osmotic lysis, higher = more signal, called active from +8 up or from −8 down
# [6] = plasmodial surface anion channel blockers, osmotic lysis – cell-based, P. falciparum Indochina, OD700, 18 h, primary screen (AID 1157); details: P. falciparum Indochina infected erythrocytes, osmotic lysis OD700, 18 h; higher = more signal, called active from +8 up or from −8 down
# [7] = S6 kinase pathway phospho-S6 level changes – cell-based, A549, cytoblot, luminescence, serum-stimulated, primary screen (AID 1158); details: 5 h, higher = more signal;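 also: serum-stimulated A549 lung adenocarcinoma cells; signal is phosphorylated S6 detected by cytoblot immunostaining with HRP secondary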
# [8] = molecular target: NADPH oxidase 2 (Homo sapiens) (UniProt P04839); assay: compounds shifting NOX2 Amplex Red fluorescence – cell-based, HEK293-NOX2, PMA-stimulated, NOX inhibitor project, primary screen (AID 1159); details: 45 min, higher = more signal, called active from +8 up or from −8 down; also: test concentration not given here
# Sequence of NADPH oxidase 2 (Homo sapiens) (P04839 whole entry, looked up): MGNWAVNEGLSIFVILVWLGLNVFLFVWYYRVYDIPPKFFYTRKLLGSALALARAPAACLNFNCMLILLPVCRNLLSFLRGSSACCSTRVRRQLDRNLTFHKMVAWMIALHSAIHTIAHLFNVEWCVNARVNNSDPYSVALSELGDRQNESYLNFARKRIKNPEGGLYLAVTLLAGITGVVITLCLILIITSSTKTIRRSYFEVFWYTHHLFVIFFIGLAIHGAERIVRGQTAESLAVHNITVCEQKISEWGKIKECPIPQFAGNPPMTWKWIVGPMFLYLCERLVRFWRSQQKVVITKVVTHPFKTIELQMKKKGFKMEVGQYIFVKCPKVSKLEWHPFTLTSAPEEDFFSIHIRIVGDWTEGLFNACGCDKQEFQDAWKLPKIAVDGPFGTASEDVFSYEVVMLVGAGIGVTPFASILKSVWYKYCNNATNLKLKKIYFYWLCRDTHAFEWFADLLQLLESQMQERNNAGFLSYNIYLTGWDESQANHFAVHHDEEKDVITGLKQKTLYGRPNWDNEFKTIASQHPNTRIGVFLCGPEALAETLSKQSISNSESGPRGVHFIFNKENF
# [9] = molecular target: NADPH oxidase 4 (Homo sapiens) (UniProt Q9NPH5); assay: compounds shifting NOX4 Amplex Red fluorescence – cell-based, HEK293-NOX4, tetracycline-induced, NOX inhibitor project, primary screen (AID 1160); details: HEK293-NOX4, Amplex Red H2O2 fluorescence, 45 min; higher = more signal, called active from +8 up or from −8 down
# Sequence of NADPH oxidase 4 (Homo sapiens) (Q9NPH5 whole entry, looked up): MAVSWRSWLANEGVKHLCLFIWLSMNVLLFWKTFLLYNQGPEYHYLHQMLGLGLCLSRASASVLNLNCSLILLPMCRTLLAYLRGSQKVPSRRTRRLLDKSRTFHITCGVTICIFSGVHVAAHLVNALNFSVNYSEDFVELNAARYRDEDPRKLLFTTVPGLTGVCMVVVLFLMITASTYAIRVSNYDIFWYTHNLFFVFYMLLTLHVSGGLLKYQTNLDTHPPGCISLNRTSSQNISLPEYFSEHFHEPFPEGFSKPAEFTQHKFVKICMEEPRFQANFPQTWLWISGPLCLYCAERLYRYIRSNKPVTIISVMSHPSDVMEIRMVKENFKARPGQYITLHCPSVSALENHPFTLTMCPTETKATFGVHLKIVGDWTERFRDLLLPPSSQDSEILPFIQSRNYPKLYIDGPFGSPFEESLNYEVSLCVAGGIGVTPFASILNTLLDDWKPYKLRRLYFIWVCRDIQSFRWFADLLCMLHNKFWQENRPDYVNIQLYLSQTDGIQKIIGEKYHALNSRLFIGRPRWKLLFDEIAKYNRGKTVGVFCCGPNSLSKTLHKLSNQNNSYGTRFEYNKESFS
# [10] = molecular target: NADPH oxidase 5 (Homo sapiens) (UniProt Q96PH1); assay: compounds shifting NOX5 Amplex Red fluorescence – cell-based, HEK293-NOX5, NOX inhibitor project, primary screen (AID 1161); details: HEK293-NOX5, ionomycin, 45 min, higher = more signal
# Sequence of NADPH oxidase 5 (Homo sapiens) (Q96PH1 whole entry, looked up): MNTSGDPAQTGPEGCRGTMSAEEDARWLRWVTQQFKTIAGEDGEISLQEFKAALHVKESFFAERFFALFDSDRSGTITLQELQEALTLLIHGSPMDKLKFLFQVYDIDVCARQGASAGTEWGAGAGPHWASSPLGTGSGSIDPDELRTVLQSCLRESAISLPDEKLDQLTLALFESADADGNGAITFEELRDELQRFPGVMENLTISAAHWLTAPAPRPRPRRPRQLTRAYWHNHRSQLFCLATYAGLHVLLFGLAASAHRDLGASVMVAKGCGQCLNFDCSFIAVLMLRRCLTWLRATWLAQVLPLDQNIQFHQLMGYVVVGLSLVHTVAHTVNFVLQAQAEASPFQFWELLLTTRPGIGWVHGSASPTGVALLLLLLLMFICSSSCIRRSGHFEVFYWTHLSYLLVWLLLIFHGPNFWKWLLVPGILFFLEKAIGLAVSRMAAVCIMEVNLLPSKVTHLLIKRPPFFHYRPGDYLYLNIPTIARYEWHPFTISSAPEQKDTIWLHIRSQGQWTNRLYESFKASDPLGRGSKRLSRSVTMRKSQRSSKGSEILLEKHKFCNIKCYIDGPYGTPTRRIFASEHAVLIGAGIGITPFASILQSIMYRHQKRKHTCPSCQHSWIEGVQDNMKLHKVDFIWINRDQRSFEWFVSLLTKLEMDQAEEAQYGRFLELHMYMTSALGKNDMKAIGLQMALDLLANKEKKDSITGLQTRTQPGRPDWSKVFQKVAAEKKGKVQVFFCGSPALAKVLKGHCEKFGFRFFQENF
SMILES,z-score [1],composite z-score [2],z-score [3],z-score [4],z-score [5],z-score [6],z-score [7],z-score [8],z-score [9],z-score [10]
C=C(C(=O)CC[C@@H](OC(=O)c1cccnc1)c1cccc(OCCO)c1)C(C)C,1.35 (inactive),-0.309,13.8 (active),0.717 (inactive),-0.204 (inactive),-1.02 (inactive),0.62,-0.967 (inactive),-0.193 (inactive),-1.84
[N-]=[N+]=NCc1ccccc1[C@H]1OC(c2ccc(OCCCO)cc2)=N[C@@]1(Cc1ccccc1N=[N+]=[N-])C(=O)N1CCOCC1,-0.476 (inactive),0.181,28.3 (active),22 (active),2.5 (inactive),3.77 (inactive),-0.318,-5.55 (inactive),-1.03 (inactive),-2.42
O=C/C=C/c1ccc(-c2ccccc2)cc1,1.06 (inactive),-0.0186,2.39 (inactive),-0.681 (inactive),-0.103 (inactive),-2.17 (inactive),1.04,0.388 (inactive),-1.85 (inactive),0.605
C=CCOC(=O)[C@H]1[C@@H]2C(=O)O[C@@H](c3ccccc3)[C@@H](c3ccccc3)N2[C@@H](c2ccc(OCCOC(=O)[C@@H]3C[C@@H]4C(=O)N[C@@H](Cc5ccccc5)C(=O)N4[C@@H]3c3ccc(O)cc3)cc2)[C@]12C(=O)Nc1ccc(I)cc12,-0.402 (inactive),0.861,4.04 (inactive),2.18 (inactive),2.04 (inactive),1.38 (inactive),-0.674,0.972 (inactive),-1.15 (inactive),0.885
COc1cccc(C)c1NC(=O)O[C@H]1[C@H](OC(=O)Nc2ccccc2)[C@@H](OC(=O)Nc2ccccc2)[C@@H](OC)O[C@@H]1CO,-0.818 (inactive),0.26,3.02 (inactive),0.121 (inactive),0.376 (inactive),0.421 (inactive),0.249,-7.01 (inactive),-1.26 (inactive),-2.29
O=C1c2ccccc2[C@@]2(Cc3ccccc3N(CC(F)(F)F)C2=O)[C@H](c2ccc(CO)cc2)N1Cc1ccccc1,-0.98 (inactive),-0.0626,-0.0567 (inactive),-0.992 (inactive),0.11 (inactive),-1.93 (inactive),2.33,-2.06 (inactive),-2.39 (inactive),-2.36
O=C(NCC(F)(F)F)[C@@H]1c2ccccc2C(=O)N(Cc2cc(C(F)(F)F)cc(C(F)(F)F)c2)[C@H]1c1ccc(CO)cc1,0.648 (inactive),0.114,2.54 (inactive),0.0323 (inactive),0.473 (inactive),0.257 (inactive),0.751,0.16 (inactive),0.746 (inactive),1.11
CCCCC(=C=CC[C@@H](O)c1ccc(OCCO)cc1)CCO,0.565 (inactive),0.0129,6.76 (inactive),0.892 (inactive),0.249 (inactive),0.503 (inactive),-0.481,1.14 (inactive),0.699 (inactive),-0.192
COc1cccc(C)c1NC(=O)O[C@H]1[C@H](OC(=O)Nc2ccc3c(c2)OCO3)[C@H](OC(=O)Nc2ccc3c(c2)OCO3)[C@@H](OC)O[C@@H]1CO,-0.66 (inactive),0.855,10.7 (active),1.4 (inactive),1.14 (inactive),0.691 (inactive),-0.0632,-1.52 (inactive),-0.848 (inactive),-1.37
O=C1N(Cc2ccccc2)Cc2ccccc2C[C@@]12COC(c1ccc(OCCCO)cc1)=N2,-0.595 (inactive),0.179,20.3 (active),4.93 (inactive),3.72 (inactive),1.48 (inactive),-0.087,-5.75 (inactive),-0.977 (inactive),-1.8
COCCCNC(=O)[C@@]1(Cc2ccccc2I)c2ccccc2C(=O)N(C2CCCCC2)[C@H]1c1ccc(CO)cc1,0.0773 (inactive),0.293,8.09 (active),0.695 (inactive),2.44 (inactive),0.623 (inactive),0.453,0.392 (inactive),-1.2 (inactive),-3.06
Cc1cccc([C@H]2C[C@H]3C(Br)=C[C@@]2(CO)C(=O)[C@]32CO2)c1,-0.269 (inactive),0.0509,-0.131 (inactive),0.27 (inactive),-0.759 (inactive),-0.063 (inactive),-0.71,0.26 (inactive),0.711 (inactive),-0.0286
CN1C(=O)C2C=CC(C(O)c3ccc([N+](=O)[O-])cc3)N(Nc3ccccc3)C2C1=O (stereo not given),-1.93 (inactive),0.658,1.98 (inactive),1.36 (inactive),2.88 (inactive),1.44 (inactive),-1.06,-1.45 (inactive),-5.03 (inactive),-3.26
